Assay outcomes: PubChem BioAssay, National Center for Advancing Translational Sciences (NCATS)
This is a sample that favours compounds with a hit; in the whole collection about 11% have one here.
hNpr1 antagonist – blocks ANP-stimulated signaling of human Npr1 receptor; P16066; 1.6% of 76,000 active; Potency, µM (series often up to 46.3 µM), without a hit: at the top dose activity change, negative = inhibition, actives largely listed as inhibitors; HEK293 hNpr1 GloSensor cGMP, ANP-stimulated luminescence; calls by dose curve; also: nearly all actives have a fitted effect of over 60% in size
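HEK293 cells stably expressing human Npr1 and cGMP GloSensor pGS-40F, loaded 2 h with 2% GloSensor reagent, given compound 30 min at room temperature. Luminescence read before and 20 min after 0.1 nM hNppA.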
Luciferase inh – Photinus pyralis luciferase inhibition; purified P. pyralis luciferase, luminescence, biochemical; 2.5% of 76,000 active; P08659; Potency, µM (highest dose often 115 µM), usual class: inhibitors; also: nearly all actives have a fitted effect of over 65% in size
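Purified 10nM P. pyralis luciferase with 10uM D-luciferin and 10uM ATP in 50mM Tris acetate pH 7.5, 10mM Mg acetate, 0.01% Tween-20, 0.05% BSA. qHTS titration; luminescence read by CCD imager.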
HEK cytotox – cytotoxic compounds in HEK 293 cells; HEK 293 viability, ATP luminescence (CellTiter-Glo), 48-72 h; Potency, µM (titrated, usually from 115 µM), for the others: top-dose activity change, negative = cytotoxicity, hits mostly inhibitors; 6.6% of 94,000 active; AID 1345083; also: nearly all actives have a fitted effect of over 60% in size
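Cytotoxicity was scored by loss of ATP-coupled luminescence (CellTiter-Glo) in HEK 293 cells. Compound treatment ran 48 or 72 hr at 37 degree Celsius, 5% CO2, 95% humidity.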
NIH3T3 tox – cytotoxic compounds in NIH 3T3 cells. NIH 3T3 viability, CellTiter-Glo ATP luminescence, 48-72 h. Potency, µM (doses to about 96.7 µM), for the others: at the highest dose activity change, negative = cytotoxicity, usual class: inhibitors. 4.3% of 94,000 active; also: nearly all actives have a fitted effect of over 55% in size
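Cytotoxicity was measured by CellTiter-Glo ATP luminescence after 48 or 72 h compound exposure at 37 °C. Mouse NIH 3T3 fibroblasts were seeded at 400 cells/well and dosed by 23 nL pin transfer.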
The depositor's hits bear a star; ! = a repeat was not active; [ ] = another dose, or the depositor's remark. Unless noted, calls follow the shape of the dose curve; as a rule, active = well fitted curve in the direction sought with a large enough effect; inconclusive = small, poorly fitted or top-dose-only effect, or another doubt; inactive = no such curve, though single readings can be large; an effect the other way counts as inactive or inconclusive. % is scaled to controls: 0 for no effect and ±100 for the full control effect; potency is read from the fitted curve at half-maximal effect.

`CC(C)NC(=O)C[C@@H]1c2nc(NC(=O)C3CCCCC3)sc2C[C@@H]2[C@](C)(CO)[C@H](O)CC[C@]21C` gave hNpr1 antagonist 2%, Luciferase inh inactive, HEK cytotox -11% and NIH3T3 tox -32%.
COc1ccc(CNC(=O)C2CCCCN2Cc2ccc(-c3ccsc3)cc2)cc1OC (centres undefined) was read as HEK cytotox 40µM* and NIH3T3 tox inconclusive.
Screening COc1cccc(-c2ccc(CN3C4CCC3CN(C(=O)Nc3ccccc3F)C4)cc2)c1 returned hNpr1 antagonist -22%, Luciferase inh inconclusive, HEK cytotox 40µM*! and NIH3T3 tox 35µM*!.
For CC1(C(=O)Nc2ccccc2)COCc2cnc(Nc3ccccc3)nc21 (centres undefined) the results were hNpr1 antagonist -15%[70.6 µM], Luciferase inh inactive, HEK cytotox 79µM* and NIH3T3 tox inconclusive.
For Cc1ccc2oc(C(=O)N(C)Cc3cc(-c4ccccc4)no3)c(C)c2c1 the results were hNpr1 antagonist 3%, Luciferase inh inactive, HEK cytotox inconclusive and NIH3T3 tox -18%.
`CCc1ccc(N2CC(c3noc(-c4ccccc4)n3)CC2=O)cc1` (centres undefined) gave hNpr1 antagonist 1%, Luciferase inh inactive, HEK cytotox 79µM* and NIH3T3 tox inconclusive.
For CCCn1cc(C2CCN(S(=O)(=O)c3c(C)c(C)cc(C)c3C)CC2)c2ccccc21 the results were hNpr1 antagonist 0%, Luciferase inh inactive, HEK cytotox inconclusive and NIH3T3 tox -7%.
CN1C(=O)C2(CCN(C(=O)CCC3CCCCC3)CC2)c2ccccc21 was read as hNpr1 antagonist -4%, Luciferase inh inactive, HEK cytotox 45µM* and NIH3T3 tox inconclusive.
`CC(C)(CC(=O)O)CC(=O)N1Cc2[nH]cnc2C[C@H]1c1nc(-c2ccc3ccccc3c2)no1` gave hNpr1 antagonist 0%, Luciferase inh inactive, HEK cytotox inactive and NIH3T3 tox inactive.
Screening O=C(NC1CCCN(c2cc(-c3ccc(F)cc3)[nH]n2)C1)c1cc2ccccc2[nH]1 (centres undefined) returned hNpr1 antagonist -27%, Luciferase inh 20µM*, HEK cytotox 40µM* and NIH3T3 tox inconclusive.
For Clc1cc(NCc2cccs2)n2nccc2n1 the results were hNpr1 antagonist inconclusive, Luciferase inh inactive, HEK cytotox 40µM* and NIH3T3 tox inconclusive.
For CCCN1CCCC12Cc1ccccc1CN(C(=O)C(C)C)C2 (centres undefined) the results were HEK cytotox 89µM* and NIH3T3 tox inconclusive.
For Cc1nn(-c2ccccc2[N+](=O)[O-])c(C)c1[C@@H]1C=C[C@@H](NC(=O)Nc2cccc(C#N)c2)C1 the results were hNpr1 antagonist inconclusive, Luciferase inh inconclusive, HEK cytotox 40µM* and NIH3T3 tox inconclusive.
Screening O=C(Nc1ncc(-c2cccc(F)c2)c2c1OCC2)c1c[nH]c2ccccc12 returned hNpr1 antagonist -12%[70.6 µM], Luciferase inh inconclusive, HEK cytotox 50µM* and NIH3T3 tox 40µM*.
For O=C(NCCC1=CCCCC1)c1c(OCC2CC2)cc(=O)n2c1CCCCC2 the results were hNpr1 antagonist -13%, Luciferase inh inactive, HEK cytotox -25% and NIH3T3 tox inconclusive.
For COc1ccc(F)cc1-c1cccc(C(=O)NCCNC(=O)Nc2ccc(Cl)cc2)c1 the results were HEK cytotox inconclusive and NIH3T3 tox 32µM*.
Screening COc1cccc(CN2CCCC(c3nc(C(C)C)no3)CCNC(=O)CC2)c1 (centres undefined) returned hNpr1 antagonist 2%, Luciferase inh inactive, HEK cytotox -31% and NIH3T3 tox -27%.
Screening Cc1cc(F)ccc1OCC(=O)c1ccc2c(c1)N(C(C)C(=O)NCc1ccc(F)cc1)C(=O)CO2 (centres undefined) returned hNpr1 antagonist -9%, Luciferase inh inactive, HEK cytotox 45µM* and NIH3T3 tox inconclusive.
For COc1ccc(CN2CC(O)CN(C(=O)c3ccccc3OC)CC2=O)cc1 (centres undefined) the results were HEK cytotox inconclusive and NIH3T3 tox -31%.
`CCCN(C)c1nccnc1OC1CCN(C(=O)c2c(F)cccc2F)C1` (centres undefined) gave hNpr1 antagonist -4%, Luciferase inh inconclusive, HEK cytotox inconclusive and NIH3T3 tox inconclusive.
`O=C(NCc1ccccc1)C1CCCN(c2ccnc3ccnn23)C1` (centres undefined) gave HEK cytotox 100µM* and NIH3T3 tox inconclusive.
For CNC(=O)CCn1ncc2cc(OC3CCc4cccc(-c5cccc(F)c5)c43)ccc21 (centres undefined) the results were hNpr1 antagonist -25%[70.6 µM], Luciferase inh inactive, HEK cytotox inconclusive and NIH3T3 tox inconclusive.
Screening Cn1ncc2c(C(=O)NCC(=O)OC(C)(C)C)cc(-c3ccccc3C(F)(F)F)nc21 returned HEK cytotox 45µM* and NIH3T3 tox inconclusive.
`O[C@@H]1CO[C@H]2[C@@H]1OC[C@@H]2n1cc(-c2ccccc2)nn1` gave hNpr1 antagonist -9%[70.6 µM], Luciferase inh inactive, HEK cytotox inconclusive and NIH3T3 tox -10%[230 µM].
O=C(NCC1CC1)c1cn2cc(-c3ccccc3)sc2n1 was read as HEK cytotox 100µM* and NIH3T3 tox inconclusive.
CCOCCN1C(=O)COC[C@@H]1[C@H](O)c1ccc(NC(=O)c2ccccc2)cc1 was read as hNpr1 antagonist -2%[70.6 µM], Luciferase inh inactive, HEK cytotox -2%[172 µM] and NIH3T3 tox -16%[138 µM].
`O=C(NC1CCN(c2cc(-c3ccccc3)[nH]n2)CC1)c1ccc(Cl)cc1` gave hNpr1 antagonist -27%, Luciferase inh inactive, HEK cytotox inconclusive and NIH3T3 tox 20µM*.
CCN1c2cc(C(=O)Nc3cccc(C(F)(F)F)c3)ccc2C(=O)N2CCCCC21 (centres undefined) was read as hNpr1 antagonist 0%, Luciferase inh inactive, HEK cytotox 28µM* and NIH3T3 tox inconclusive.
COc1ccccc1C1NC(=O)N(CCC(C)C)C2=C1C(=O)OC2 (centres undefined) was read as hNpr1 antagonist -11%, Luciferase inh inactive, HEK cytotox -7% and NIH3T3 tox -3%.
Screening COc1ccc(CN2Cc3[nH]nc(-c4ccccc4)c3CC2=O)cc1 returned hNpr1 antagonist -1%[70.6 µM], Luciferase inh inactive, HEK cytotox inactive and NIH3T3 tox inconclusive.
`COc1cc(F)ccc1-c1cc(-c2cn[nH]c2)c2cncn2c1` gave hNpr1 antagonist -11%[70.6 µM], Luciferase inh inactive, HEK cytotox inconclusive and NIH3T3 tox 32µM*.
`O=C(CN1CC2CC(C1)[C@H]1CCCC(=O)N1C2)N1CCC(Cc2ccccc2)CC1` (some centres undefined) gave hNpr1 antagonist 7%, Luciferase inh inactive, HEK cytotox 2% and NIH3T3 tox 4%.
For Cc1cc(CNC(=O)c2cc(-c3ccccc3)cc3c2OCCN3C)no1 the results were hNpr1 antagonist 3%[70.6 µM], Luciferase inh inactive, HEK cytotox 100µM* and NIH3T3 tox inconclusive.
For CNC(=O)c1cc(C)nc2onc(C3CCN(C(=O)OC)CC3)c12 the results were HEK cytotox -10%[172 µM] and NIH3T3 tox -20%[138 µM].
Screening OCc1ccc(CN2C[C@H](O)C[C@H]2c2nc(-c3ccc4c(c3)OCO4)no2)o1 returned hNpr1 antagonist -13%[70.6 µM], Luciferase inh 18µM*, HEK cytotox -16%[172 µM] and NIH3T3 tox -28%[174 µM].
For COc1ccc(Cn2c(C3CCN(C(=O)c4ccc(C(C)(C)C)cc4)CC3)n[nH]c2=O)cc1 the results were hNpr1 antagonist -14%, Luciferase inh inactive, HEK cytotox inconclusive and NIH3T3 tox inconclusive.
